Each structure is given as a SMILES string. Among all 2,300 compounds or so, about 1,500 (65%) were called active.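 Rule for the calls: active = mean inhibition over three repeats above a set limit taken from the earlier primary screen (cut at about 30% in these data); inactive = the rest.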 So high a share suggests a set chosen from earlier hits. The full list was thinned out, with actives kept by preference.

This assay has as its target Platelet-activating factor acetylhydrolase 2, cytoplasmic (Homo sapiens) (UniProt Q99487). In words: inhibition of cytoplasmic PAF acetylhydrolase 2 – biochemical, fluorescence polarization, human, confirmation (AID 493030).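 Note: inhibitor blocks binding of rhodamine activity probe so polarization falls; 0% = enzyme with DMSO and 100% = wells lacking PAFAH2 protein.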 The following applies: recombinant PAFAH2, FP-rhodamine activity probe, at 3.39 µM, stronger effect = higher value. Background: Polarisation of emitted light reports the rotation of a fluorescent probe.
In the case of `COc1cccc(N2C(=O)NC(=O)/C(=C\c3cn(C)c4ccccc34)C2=O)c1`, the inhibition (commonly the change of the read-out against control, counted positive when it falls) is 36.5% (active). `Cc1cccc(N2C(=O)NC(=O)/C(=C\c3cnn(-c4ccccc4)c3)C2=O)c1`: the inhibition is 35.3% (active). For the compound `O=C(COC(=O)c1ccccc1)Nc1ccc(Cl)cc1C(=O)c1ccccc1`, the inhibition is 39.7% (active).

The record behind these values is PubChem BioAssay AID493030 (The Scripps Research Institute Molecular Screening Center, 2011).
